Most compounds without a hit are left out; they make up all but 3.2% or so of the library.
GDH-TPI counter-1: counter-screen for M. tuberculosis FBA inhibitors: GDH-TPI coupled enzymes; GDH-TPI coupled enzyme counterscreen, NADH absorbance; inhibition, % at 4.8 µM; actives 1.2% (n = 360,000); AID 588335; in the data active = inhibition above about 30%;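 note: 0% = DMSO wells and 100% = wells lacking the enzyme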
Mtb FBA inh: Mtb fructose-bisphosphate aldolase inhibition. P9WQA3. purified M. tuberculosis FBA, fluorescence read-out. inhibition, % at 1 µM. actives 2.3% (n = 360,000). AID 588726; in the data active = inhibition above about 27%;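 note: 0% = vehicle and 100% = reference inhibitor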
Y pestis TopoI: inhibitors of Yersinia pestis topoisomerase I; AID 504884; Y. pestis Topo-I cleavage product accumulation, plate reader; actives 0.064% (n = 360,000); activity, % at 10 µM; in the data active = activity above about 50%, passing the limit was not always enough
PrPC TRFRET: reduces human prion protein on the cell surface | P04156 | cell surface PrPC, TR-FRET read-out | inhibition, % at 13.8 µM | actives 0.43% (n = 370,000) | AID 720596; in the data active = inhibition above about 24%; note: 0% = median of the test wells and 100% = reference compound wells
TcdB inh: blocks C. difficile toxin B glycohydrolase activity; P18177; TcdB glycohydrolase enzymatic assay, plate reader; actives 0.24% (n = 350,000); inhibition, % at 9.99 µM
Mtb FBA confirm: Mtb FBA inhibition, confirmed. actives 78% (n = 5,600). purified M. tuberculosis FBA, fluorescence read-out. shares compounds with Mtb FBA inh. inhibition, % at 1 µM; in the data active = inhibition above about 27%;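 note: 0% = vehicle wells and 100% = reference inhibitor wells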
GDH-TPI counter-2: counter-screen for M. tuberculosis FBA inhibitors: GDH-TPI coupled enzyme inhibition; GDH-TPI coupled enzyme counterscreen, fluorescence; shares compounds with Mtb FBA inh; actives 81% (n = 5,600); inhibition, % at 1 µM; AID 652141
Starred values were filed as active, the others as inactive; . = not tested or not shown; + = active, no number. Cut-off read from the data, not from the text of the source, unless noted: active = inhibition above about 10%; inactive = the rest.

SMILES	GDH-TPI counter-1	Mtb FBA inh	Y pestis TopoI	PrPC TRFRET	TcdB inh	Mtb FBA confirm	GDH-TPI counter-2
Cc1cc(NC(=O)CSCC(=O)NCc2cccc(C(F)(F)F)c2)no1	4	-3	7	-7	3	.	.
CCCC(=O)N1CCN(c2nc(CC(C)C)c3c(c2C#N)CCC3)CC1	9	32*	6	3	.	159*	120*
C=CCOC(=O)COc1ccc2c(C)c(C)c(=O)oc2c1	23	68*	2	2	.	25	28*
C[C@@H]1CN([C@@H](C)CO)C(=O)c2cc(NS(C)(=O)=O)ccc2O[C@H]1CN(C)CC1CCCCC1	.	.	.	.	-6	.	.
Cc1cccn2c(=O)c3cc(C(=O)NCc4ccco4)c(=N)n(CCc4ccccc4)c3nc12	4	53*	1	-16	2	90*	81*
N=c1c(C(=O)NCCN2CCOCC2)cc2c(=O)n3ccccc3nc2n1CCCN1CCOCC1	11	88*	-1	-32	-4	156*	117*
CCS(=O)(=O)N1CCCCN2[C@H](CO)[C@H](c3ccc(-c4ccccc4F)cc3)[C@@H]2C1	.	.	.	.	-2	.	.
CCOC(=O)c1sc(NC(=O)c2ccc(OC)cc2)nc1C	6	5	5	0	1	.	.
Cc1ccc2c(c1)[C@H]1[C@H](CO2)[C@H](c2ccccc2)[C@]2(C)C(=O)Nc3ccc(F)cc3C(=O)N12	4	-1	9	5	-1	.	.
N#CCc1nn2c(-c3ccccc3)ccnc2c1C#N	14	69*	0	-8	1	121*	91*
CC(=O)OCC(=O)c1ccc2ccn(C(C)=O)c2c1	15	36*	7	-1	.	15	20*
Cc1ccc2[nH]c3c(=O)n(CCN4CCOCC4)cnc3c2c1	1	14	2	5	.	.	.
CCCN(CCC)CCNC(=O)c1cc2c(-c3ccc(Cl)cc3)nn(C)c2s1	11	50*	-5	-12	6	163*	120*
O=C(Nc1cccc(-c2nc3ccccc3s2)c1)c1ccc2c(c1)OCO2	14	1	-5	3	1	.	.
Cc1nc(S/C(=C/c2ccc(-c3ccc(C(=O)O)cc3)o2)C(=O)O)n[nH]1	28	-19	-5	-8	-2	.	.
C/C(=N\Nc1nc(-c2cc(C)ccc2C)cs1)c1cc2ccccc2oc1=O	7	1	3	2	.	.	.
CCCC#Cc1cnc2c(c1)C(=O)N([C@@H](C)CO)C[C@@H](C)[C@@H](CN(C)S(C)(=O)=O)O2	.	.	.	.	-1	.	.
CCOc1c2ccc(C(=O)NCc3ccco3)cc2nn1CCOC	6	39*	0	-1	1	+	+
O=C(O)CCn1c(CO)nc2ccccc21	5	1	5	-3	-1	.	.
COc1ccc2oc(C(=O)OCC(=O)N3CCCC(C)C3)c(C)c2c1 (configuration not stated)	6	63*	1	-1	-1	61*	55*
CCN(Cc1cn2cccnc2n1)C1CCCCC1	-5	109*	0	-1	0	-4	-2
COc1cccc(S(=O)(=O)N(C)C[C@H]2Oc3cc(C4=CCCC4)ccc3S(=O)(=O)N([C@H](C)CO)C[C@@H]2C)c1	.	.	.	.	0	.	.
C=CCOc1ccc(C2C(C#N)=C(N)N(Nc3ccccc3)C3=C2C(=O)CCC3)cc1OC (configuration not stated)	10	29*	19	-2	.	124*	91*
COC(=O)c1cn(-c2ccccc2)nc1-c1ccc(OC)c(OC)c1	14	5	0	-7	0	.	.
O=C(O)C[C@H]1C=C[C@@H](NC(=O)c2ccncc2)[C@H](CO)O1	.	.	.	.	1	.	.
SMILES	GDH-TPI counter-1	Mtb FBA inh	Y pestis TopoI	PrPC TRFRET	TcdB inh	Mtb FBA confirm	GDH-TPI counter-2
Cc1ccc2c(c1)C(N1CCCC1=O)CC(c1ccco1)N2 (configuration not stated)	21	31*	-1	1	.	6	-2
C[C@H](CO)N1C[C@H](C)[C@H](CN(C)Cc2ccc(F)cc2)OCc2ccccc2-c2ccccc2C1=O	.	.	.	.	2	.	.
CCNC(=O)C[C@H]1CC[C@@H](NC(=O)C2CC2)[C@@H](CO)O1	.	.	.	.	-3	.	.
Cc1c(OCc2nn[nH]n2)ccc2c3c(c(=O)oc12)CCC(C)C3 (configuration not stated)	27	107*	2	0	.	+	155*
Cc1ccc(C(=O)Nc2ccc(C(=O)/C=C/c3cccs3)cc2)cc1	18	0	2	-5	.	.	.
CCC(CC)C(=O)Nc1nnc(-c2cccs2)s1	12	36*	-8	-2	.	88*	75*
CC(C)c1nc2oc3c(NCC4CCCO4)ncnc3c2c2c1CCC2 (configuration not stated)	9	57*	5	3	.	181*	151*
CN(C)/C=N/c1nc2nccc(-c3ccc(Cl)cc3)n2n1	19	72*	3	-2	0	-4	-5
CC(C)OC(=O)N(C)C[C@H]1OCc2ccccc2-c2c(n(C)c3ccccc23)C(=O)N([C@@H](C)CO)C[C@H]1C	.	.	.	.	2	.	.
COc1ccc(OC)c2c1CC(C)(C)NC2=O	-3	74*	6	-6	-2	33*	32*
O=C(C[C@H]1CC[C@H]2[C@@H](COC[C@@H](O)CN2S(=O)(=O)c2ccc(F)cc2)O1)NCc1ccncn1	.	.	.	.	0	.	.
Cc1cc(=O)oc2c(C)c(OCC(=O)N3CCN(Cc4ccccc4)CC3)ccc12	15	27*	16	-3	1	147*	100*
NC(=O)COc1ccc(/C=C2\C(=O)ON=C2c2ccccc2)cc1	-1	-1	2	-7	4	.	.
COCCn1c(=O)[nH]c2cc(C(=O)OC)ccc2c1=O	-1	19	3	0	.	.	.
C[C@@H]1CN([C@@H](C)CO)C(=O)Cc2cc(NC(=O)c3ccncc3)ccc2O[C@H]1CN(C)C	.	.	.	.	0	.	.
c1ccc(N2N=C(c3cccs3)CC2c2ccco2)cc1 (configuration not stated)	20	78*	-5	-2	.	14	10*
CCOC(CCNC(=O)c1cn(CCOC)c(=O)c2c1c1ccccc1n2C)OCC	5	30*	-7	6	21*	77*	66*
O=C(Nc1ccc(Cl)c(Cl)c1)Nc1ccccc1C(=O)O	-1	52*	-3	0	.	35*	19*

Screens as filed in PubChem.
